Measles CPE: compounds protecting cells from measles virus cytopathic effect, primary screen, measles RdRp inhibitor project, single point, MLSMR library, absorbance. Measles virus-infected cells, CPE protection. protection (pct of control), % at 4 µM. 140,000 tested, 1.5% active; in the data active means protection mostly above about 24%, no sharp cut-off; inactive means mostly below about 26%
CYP2C19 inh: blockers of cytochrome P450 2C19 activity – biochemical, luminescence, ADME assay, primary screen. CYP2C19 Supersomes, luciferin-H EGE luminescence, 30 min. inhibition, % at 5 µM. 96,000 tested, 21% active. AID 778, 2007;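 active means CYP2C19 inhibition above a set limit at 5 µM in the primary screen, cut at about 50% in these data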;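 further: plate controls were negative control wells for no effect and 2.5 mM tranylcypromine positive control for full effect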
CYP2C9 activ: human CYP2C9 activators, primary screen, biochemical, luminescence. Cytochrome P450 2C9 (Homo sapiens), P11712. recombinant CYP2C9, luciferin-H conversion; active compounds read high; factor 1 = untreated enzyme, 0 = blocked. activation factor at 5 µM. 96,000 tested, 1.4% active. AID 1024, 2008;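 active means activation factor of 2 or more for CYP2C9 at a 5 µM dose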;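 further: 0 = sulfaphenazole-blocked wells and 1 = vehicle-only wells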
Target sequence (P11712 whole entry, looked up): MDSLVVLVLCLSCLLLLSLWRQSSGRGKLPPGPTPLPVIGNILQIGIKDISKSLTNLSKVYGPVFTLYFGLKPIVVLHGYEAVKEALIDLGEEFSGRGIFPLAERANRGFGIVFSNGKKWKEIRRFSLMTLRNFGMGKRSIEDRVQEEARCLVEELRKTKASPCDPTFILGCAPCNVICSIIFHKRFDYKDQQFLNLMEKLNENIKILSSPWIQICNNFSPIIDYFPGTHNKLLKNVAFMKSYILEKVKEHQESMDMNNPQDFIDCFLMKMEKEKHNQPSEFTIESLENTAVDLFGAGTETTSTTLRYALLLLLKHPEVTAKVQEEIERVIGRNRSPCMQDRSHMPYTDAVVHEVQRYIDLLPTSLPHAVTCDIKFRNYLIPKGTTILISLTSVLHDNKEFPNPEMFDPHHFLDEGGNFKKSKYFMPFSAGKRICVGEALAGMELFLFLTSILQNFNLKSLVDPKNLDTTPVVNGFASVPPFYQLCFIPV
CYP2C9 inh: blockers of cytochrome P450 2C9 activity – biochemical, luminescence, ADME assay, primary screen; CYP2C9 Supersomes, luciferin-H conversion; P11712; inhibition, % at 5 µM; 96,000 tested, 20% active;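 active means blocking of liver enzyme CYP2C9 beyond about 50% at 5 µM, limit read from the data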
CYP2C19 activ: human CYP2C19 activators, primary screen, biochemical, luminescence. recombinant CYP2C19, luciferin-H EGE luminescence; active compounds read high; 0 = fully inhibited enzyme, 1 = untreated enzyme. AID 1025, 2008. Cytochrome P450 2C19 (Homo sapiens), P33261. 96,000 tested, under 10 active. activation factor at 5 µM;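 active means activation factor of at least 2 at 5 µM in the primary screen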;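 further: 0 = wells with 2.5 mM tranylcypromine and 1 = vehicle-only wells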
Active calls of the source: *; / = not tested or not shown. An excerpt weighted towards active compounds, which were near 22% of everything screened.

SMILES | Measles CPE | CYP2C19 inh | CYP2C9 activ | CYP2C9 inh | CYP2C19 activ
N#Cc1c2n(c3c(=O)n(Cc4ccc(Cl)cc4)cnc13)CCCCC2 | 31 | 99* | 0 | 100* | 0
CCN(CC)S(=O)(=O)c1ccc(C(=O)NCC(c2cccs2)N2CCOCC2)cc1 (configuration not stated) | 7 | -5 | 0.9 | 15 | 1
Clc1ccc(-c2nnc3n2CCCCC3)cc1 | 79* | 9 | 1.1 | -12 | 0.9
Cc1cc(-c2nnc(SCC(=O)N3C(C)CCCC3C)o2)no1 (configuration not stated) | 1 | 56* | 0.7 | 30 | 0.4
CCC(=O)Nc1ccc(C(=O)Nc2cccnc2)cc1 | 15 | -10 | 1 | 2 | 1.1
Cc1cc(C)cc(N(C(=O)Cn2nnc3ccccc32)C(C(=O)NCc2ccco2)c2ccncc2)c1 (configuration not stated) | 3 | 33 | 0.9 | 13 | 0.7
Cn1c(=O)c2cnc(N3CCOCC3)nc2n(C)c1=O | / | 0 | 1 | 0 | 1
CCOC(=O)c1c(NC(=O)CC)sc(C(=O)N2CCCCC2)c1C | 21 | 75* | 0.4 | 57* | 0.3
CCC(C)NC(=O)CO/N=C/c1ccc(C(=O)OC)cc1 (configuration not stated) | 11 | 31 | 0.3 | 69* | 0.7
CC(=O)Nc1ccc(SCC(=O)c2cc(C)n(C)c2C)cc1 | 46* | 79* | 0.6 | 41 | 0.2
Cc1ccccc1C(=O)Nc1cccc(NC(=O)Cn2cnc3c(=O)n(C)c(=O)n(C)c32)c1 | 6 | 6 | 0.4 | 59* | 0.9
CC1(C)SC(=S)N(/N=C/c2ccccc2)C1N(O)C(=O)Nc1ccc([N+](=O)[O-])cc1 (configuration not stated) | 8 | -10 | 1 | 1 | 1.1
O=C(NCc1cccnc1)c1ccc(CS(=O)(=O)c2ccc(Cl)cc2)o1 | 31 | 100* | 0.1 | 93* | 0
Cc1noc(C)c1C(=O)NCCc1ccc(Cl)cc1 | 6 | 91* | 0.5 | 54* | 0.1
COc1ccccc1OCCOc1ccc(C(=O)c2ccccc2)cc1 | 19 | / | / | / | /
Cn1c(SC/C=C/c2ccccc2)nnc1-c1cccs1 | 10 | / | / | / | /
CCn1cc(SCC(=O)N2CCc3ccccc32)c2ccccc21 | 2 | 61* | 0.4 | 60* | 0.4
O=C(CCCCn1c(=O)c2ccccc2n(CC(=O)NC2CCCC2)c1=O)NCc1ccco1 | 9 | 18 | 0.4 | 62* | 0.8
Cc1cc(C)cc(N(CC(=O)NCc2cccnc2)S(C)(=O)=O)c1 | 7 | 64* | 0.9 | 10 | 0.4
CC1CCc2cc(F)ccc2N1C(=O)CN1C(=O)c2ccccc2C1=O (configuration not stated) | 11 | 33 | 0.7 | 34 | 0.7
COc1ccc2c(c1)NC(=O)CC(c1ccccc1)=N2 | 23 | 75* | 0.5 | 49 | 0.3
CC1=C(C(=O)N2CCOCC2)C(c2cccs2)NC(=O)N1 (configuration not stated) | 5 | -11 | 1.2 | -17 | 1.1
Cc1cc(N2CCN(c3ccccc3)CC2)n2c(n1)nc1ccccc12 | 5 | 50 | 0.3 | 67* | 0.5
CC(C)(C)c1cc(C(=O)N2CCc3ccccc32)ccn1 | 13 | 72* | 0.5 | 53* | 0.3
CCn1c(SCc2ccc(F)cc2)nnc1-c1nn(-c2ccccc2)ccc1=O | 55* | -9 | 1.2 | -21 | 1.1
SMILES | Measles CPE | CYP2C19 inh | CYP2C9 activ | CYP2C9 inh | CYP2C19 activ
CCOC(=O)C1=C(C)C(c2cccc(Oc3ccccc3)c2)NC(=S)N1 (configuration not stated) | 21 | / | / | / | /
O=C(Nc1ccc(Cl)c(Cl)c1)OCc1cnc(Cl)s1 | 4 | 14 | 0.9 | 13 | 0.9
COc1cc(/C=N/NS(=O)(=O)c2ccc3ccccc3c2)ccc1OCCN1CCOCC1 | 4 | / | / | / | /
CCC(C)c1ccc(S(=O)(=O)N2CC(=O)Nc3ccccc32)cc1 (configuration not stated) | 17 | / | / | / | /
O=c1c(-c2ccc3c(c2)OCCO3)coc2cc(O)cc(O)c12 | 15 | 12 | 2.4* | -141 | 0.9
O=C(c1ccc(CSc2nc3ccncc3[nH]2)cc1)N1CCN(c2cccc(Cl)c2)CC1 | 11 | / | / | / | /
CC(C)(CNS(=O)(=O)c1ccc(F)cc1)CNS(=O)(=O)c1ccc(F)cc1 | 7 | 32 | 1 | 0 | 0.7
Cc1cc(OC(C)C)c2c(-c3ccccc3)cc(=O)oc2c1 | 10 | 43 | 0.2 | 80* | 0.6
CCOC(=O)c1c(NC(=O)c2cccnc2Cl)sc(C(=O)N(C)C)c1C | 17 | / | / | / | /
CC(C)(C)c1ccccc1NC(=O)c1ccco1 | 15 | 53* | 0.7 | 32 | 0.5
Cc1nnc2sc(-c3cccc(NC(=O)c4cccnc4)c3)nn12 | 6 | 1 | 1 | 2 | 1
Cc1ccsc1-c1nc(CSCC(=O)NCc2ccc3c(c2)OCO3)c(C)o1 | 17 | 46 | 0.2 | 79* | 0.5
OC(CN1CCN(c2ccccn2)CC1)Cn1c2ccc(Cl)cc2c2cc(Cl)ccc21 (configuration not stated) | 10 | 21 | 1 | -5 | 0.8
O=C1/C(=C\c2cccnc2)Sc2ccccc21 | 10 | / | / | / | /
COc1ccc(Oc2ncc(CN3CCN(c4ccccc4)CC3)s2)cc1 | 2 | 82* | 0.1 | 93* | 0.2
Cc1noc(C)c1S(=O)(=O)NCCN1CCN(c2ccccc2)CC1 | 7 | -6 | 1.1 | -13 | 1.1
COc1ccc(CN(C(=O)c2oc3ccccc3c2C)C2CCS(=O)(=O)C2)cc1OC (configuration not stated) | 14 | 75* | 0 | 96* | 0.2
CCn1c2ccccc2c2cc(NC(=O)COC(=O)c3cccc(S(=O)(=O)NC)c3)ccc21 | 8 | / | / | / | /
O=S(=O)(Nc1ccc(Cc2ccncc2)cc1)c1cccs1 | 46* | 100* | 0 | 99* | 0
COc1ccc(CC(=O)Nc2c3c(nn2-c2cccc(C)c2C)CS(=O)C3)cc1 (configuration not stated) | 4 | 94* | 0.6 | 38 | 0.1
O=C(COC(=O)COc1ccccc1Cl)Nc1ccccc1OC(F)F | 4 | 9 | 0.8 | 19 | 0.9
COc1ccc2[nH]c(=O)c(CN(Cc3nnnn3Cc3ccco3)C3CCCCC3)cc2c1 | 7 | 89* | 0.2 | 75* | 0.1
O=C(NCc1ccco1)C1(c2ccc(Br)cc2)CCCC1 | 5 | 31 | 0.3 | 70* | 0.7
CCC(C)(C)NC(=O)C(c1ccc(OC)cc1)N(Cc1ccco1)C(=O)CCC(=O)Nc1cc(C)on1 (configuration not stated) | 16 | / | / | / | /

Screening results from PubChem.
